Bioassay records deposited in PubChem BioAssay by The Scripps Research Institute Molecular Screening Center.
Rows were chosen to be rich in hits. Some 2.3% of all compounds tested hit in one or more screens of this group.
PAD4 inh: blocks human protein arginine deiminase 4 | AID 485272 | inhibition, % at 6.36 µM | recombinant PAD4, RCA probe fluorescence polarization | 330,000 compounds, 0.41% hits;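 active means percent inhibition above a cutoff equal to the mean of all tested compounds plus 3 SD, cut at about 15% in these data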
pPAFAH inh: inhibitors of human plasma PAF acetylhydrolase (pPAFAH); Q13093; recombinant pPAFAH, FP-rhodamine probe fluorescence polarization; inhibition, % at 3.39 µM; 330,000 compounds, 1.5% hits;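 active means inhibition above the mean inhibition across the screen plus 3 SD, cut at about 25% in these data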;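 further: inhibitors block binding of the rhodamine activity-based probe so polarization drops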
Fam108B counter: Fam108B inhibition, counter-screen for RBBP9 inhibitors; recombinant Fam108B, FP-Rh probe fluorescence polarization; inhibition, % at 9.51 µM; 300,000 compounds, 0.33% hits; AID 1947;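 active means inhibition above the screen mean inhibition plus 3 SD, computed separately per campaign, cut at about 18% in these data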;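 further: inhibitors lower polarization as less probe binds the enzyme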
PME-1 primary: blocks human protein phosphatase methylesterase 1. AID 2130. 320,000 compounds, 0.53% hits. inhibition, % at 5.9 µM. recombinant PME-1, FP-Rh probe fluorescence polarization;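 active means inhibition above the campaign mean of all compounds plus 3 SD, cut at about 26% in these data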;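 further: competitive labeling of PME-1 active site by serine hydrolase directed probe; inhibitors block probe labeling so polarization falls and inhibition rises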
Target sequence (Q9Y570 whole entry, looked up): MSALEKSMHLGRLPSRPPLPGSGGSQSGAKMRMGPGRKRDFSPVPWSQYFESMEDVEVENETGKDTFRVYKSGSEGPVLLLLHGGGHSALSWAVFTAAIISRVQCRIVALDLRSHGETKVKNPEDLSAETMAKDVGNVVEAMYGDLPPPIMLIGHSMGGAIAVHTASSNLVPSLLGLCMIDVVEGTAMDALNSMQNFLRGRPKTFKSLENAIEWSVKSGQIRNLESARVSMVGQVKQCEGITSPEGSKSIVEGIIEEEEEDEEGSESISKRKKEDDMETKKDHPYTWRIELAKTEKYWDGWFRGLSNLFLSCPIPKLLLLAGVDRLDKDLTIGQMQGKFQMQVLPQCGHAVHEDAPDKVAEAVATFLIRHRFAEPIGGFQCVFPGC
GSTO1 counter: blocks human GSTO1 in RBBP9 counter-screen; AID 1974; 300,000 compounds, 1.1% hits; P78417; inhibition, % at 5.96 µM; recombinant GSTO1, activity-based probe fluorescence polarization;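 active means inhibition above the campaign mean inhibition plus 3 SD, cut at about 35% in these data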
Target sequence (P78417 whole entry, looked up): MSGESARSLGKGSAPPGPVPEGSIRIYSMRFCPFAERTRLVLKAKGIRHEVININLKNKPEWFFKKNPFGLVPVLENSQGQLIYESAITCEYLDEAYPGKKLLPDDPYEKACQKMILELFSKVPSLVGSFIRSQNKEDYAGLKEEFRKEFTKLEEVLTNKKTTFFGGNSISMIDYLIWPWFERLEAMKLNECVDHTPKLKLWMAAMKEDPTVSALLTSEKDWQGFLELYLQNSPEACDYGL
Hits are given with their value; n = inactive; x = no result shown.

SMILES | PAD4 inh | pPAFAH inh | Fam108B counter | PME-1 primary | GSTO1 counter
COc1ccc(CCN(C)C(=O)c2ccc(S(=O)(=O)Nc3ccccc3C)cc2)cc1OC | n | 25.3 | n | n | n
Cc1nn(CC(=O)Nc2ccc(Cl)cc2)c(=O)c2cc(-c3ccccc3)nn12 | n | n | n | n | n
Cc1cc(C(=O)COc2cc(F)ccc2[N+](=O)[O-])c(C)n1CC1CCCO1 (centres undefined) | n | n | x | x | x
O=c1cc(O)n(C2CCCCCC2)c(=O)[nH]1 | n | n | n | n | 36.3
Cc1ccc(CNC(=O)c2ccc3c(=O)c(O)c(-c4ccc(C)cc4)[nH]c3c2)cc1 | n | 27 | n | n | n
O=C1CN(C(=O)c2cc3ccccc3oc2=O)C(c2ccccc2)c2cc(F)ccc2N1 (centres undefined) | n | n | n | 34 | n
CN(CCc1ccccn1)C(=O)CCC1CCCN(C(=O)NC2CCCCC2)C1 (centres undefined) | n | n | n | n | n
CCOc1ccc(S(=O)(=O)N2CCCCC2)cc1NC(=O)CN1C(=O)NC(C)(c2ccc(C)cc2)C1=O (centres undefined) | n | 27 | n | n | n
CCOc1ccc(C2C3=C(CCCC3=O)Nc3ccc4ncccc4c32)cc1 (centres undefined) | n | 29 | n | n | n
CCOC(=O)N1CCN(C(=O)COC(=O)Cc2ccc(Cl)cc2)CC1 | n | 34 | n | n | n
O=C(COC(=O)c1ccc(Cl)c([N+](=O)[O-])c1)Nc1ccccc1OC(F)F | n | 32 | n | n | n
COCCN1C(=O)C(=O)/C(=C(/O)c2ccc(S(=O)(=O)N3CCOCC3)cc2)C1c1cccc([N+](=O)[O-])c1 (centres undefined) | n | n | n | n | n
Cc1ccc(S(=O)(=O)NCCSc2nnnn2-c2cc(C)ccc2C)cc1 | n | n | n | n | 35
CC[C@@]1(c2ccccc2)C(=O)N(C(=O)OC)N1C(=O)OC | n | n | n | n | n
Nc1c(C(=O)Nc2ccccc2)sc2nc(-c3cccnc3)ccc12 | n | n | n | n | n
Nc1nonc1-n1nnc(C(=O)N/N=C/c2ccc3c(c2)OCO3)c1CSc1ccccc1 | n | n | n | n | n
COC(=O)c1ccccc1NC(=O)CN1CCC(C(=O)c2ccc3c(c2)OCCO3)CC1 | n | 33 | n | n | n
Cc1c(NC(=O)C(=O)/C=C(\O)c2ccc(Br)cc2)c(=O)n(-c2ccccc2)n1C | n | n | n | n | n
CN(/C(=N\S(=O)(=O)c1ccccc1)C(F)(F)F)c1ccccc1 | n | n | n | n | n
COCCNCC(=O)Nc1ccc(C)c(S(=O)(=O)N2CCCCC2)c1 | n | n | n | n | n
Cc1ccccc1Cn1nnc2c1C(=O)c1ccccc1C2=O | n | n | n | n | 38
CC[C@H](C)/C=C(C)/C=C/C(=O)Cc1cc(O)c(C)c(O)c1C=O | n | 32 | n | n | n
Cc1cc2nc(SCC(=O)N(C)C)c3c(c2cc1C)CCCC3 | n | 31 | n | n | n
COc1ccc(C(=O)COC(=O)c2sc(C)nc2C)cc1F | n | n | x | x | x
CCC(NC(=O)CN1CCN(C(=O)c2cccs2)CC1)c1ccc(C)cc1 (centres undefined) | n | n | x | n | x
SMILES | PAD4 inh | pPAFAH inh | Fam108B counter | PME-1 primary | GSTO1 counter
O=C(CCC1CCCN(Cc2ccc3c(c2)CCO3)C1)NCc1ccc(F)c(F)c1 (centres undefined) | n | n | n | n | n
Cc1cc(SCC(=O)c2cccs2)nc2ccccc12 | n | n | n | n | n
Nc1cc(N)cc(-c2nc3ccccc3[nH]2)c1 | n | n | n | 32 | n
CC12CCC(C/C1=N\N=C1\NC(=O)/C(=C\c3cccc(Br)c3)S1)C2(C)C (centres undefined) | n | 27 | n | n | n
N#Cc1c(N(CCO)CCO)nc(N)c2c(N)nc3c(c12)CC(=O)N3Cc1cccs1 | n | 26 | n | n | n
COc1cc(S(=O)(=O)Nc2ccc(C)cc2)ccc1NC(=O)c1ccncc1 | n | 33.9 | n | n | n
CCn1c(=O)c(C(=O)CN(C)CC(=O)Nc2cccc(F)c2)c(N)n(Cc2ccccc2)c1=O | n | n | x | x | x
N#Cc1ccccc1Cn1c(=O)n(-c2ccc(CC(=O)NCc3ccco3)cc2)c(=O)c2sccc21 | n | n | n | 37 | n
O=C(CSc1nnc(SCc2ccccc2Cl)s1)N/N=C/c1c[nH]c2ccccc12 | n | n | n | 36 | n
CCCCNc1cc(NC(C)=O)cc2cc(OC)c(OC)cc12 | n | n | n | n | 35
O=C(/C=C/c1ccccc1)C1=C(O)C(=O)N(CCO)C1c1cccc([N+](=O)[O-])c1 (centres undefined) | n | n | n | n | n
CCN1/C(=C/C=C/c2sc3ccccc3[n+]2CC)Sc2ccccc21 | n | n | n | n | n
CCCCC(=O)NC(c1ccccc1Cl)c1c(O)ccc2ccccc12 (centres undefined) | n | n | n | 45 | n
CC(CN1C(C)CCCC1C)OC(=O)c1ccc(F)cc1 (centres undefined) | n | n | n | n | n
O=C(CCC(=O)c1cccs1)NCc1cccc(Cl)c1 | n | n | n | n | n
CCCCN(CCCC)CCNC(=O)c1cn(CC)c2ccc(S(=O)(=O)N3CCc4ccccc4C3)cc2c1=O | n | n | n | 59 | n
O=c1[nH]cnc2c1c(-c1ccccc1)cn2-c1cccc(Cl)c1 | n | 34 | n | n | n
Cc1nnc(NN)n(N)c1=O | n | n | n | n | 37
CCNC(=O)c1ccccc1NC(=O)C1CC(=O)N(C(C)C)C1 (centres undefined) | n | n | n | n | n
CC(C)NC(=S)N=Nc1c(O)[nH]c2ccc(C(C)C)cc12 | n | n | n | 29 | n
CCCC(=O)NC(c1ccccc1Cl)c1c(O)ccc2ccccc12 (centres undefined) | n | n | n | 61 | n
Cc1ccc(-n2nc3ccc(N)cc3n2)cc1C | n | n | n | n | n
Cc1ccc(NC(=O)C2CCCN(S(=O)(=O)c3cccnc3)C2)c(C)c1 (centres undefined) | n | n | n | n | n
C/C(=N\NC(=O)c1ccc(Br)cc1)C1C(=O)c2ccccc2C1=O | n | 25 | n | n | n
Cc1ccc(NC2=C(NC(=O)c3ccccc3)C(=O)c3ccccc3C2=O)cc1Cl | n | n | n | n | 62
COc1ccccc1-c1c(C(F)(F)F)oc2cc(OC(=O)c3ccc([N+](=O)[O-])cc3)ccc2c1=O | n | n | n | n | n
COc1ccc(CN2C(=O)c3cccnc3C2=O)cc1S(=O)(=O)N(C)c1ccc(C)cc1 | n | n | n | n | n
COc1ccc(C2C(C#N)=C(N)Oc3c2ccc2cccnc32)cc1OC (centres undefined) | n | n | n | n | n
Cc1cc(N=Nc2ccc(C)c(N=Nc3cc(C)c(N)cc3N)c2)c(N)cc1N | n | n | n | n | n
